Holding throughout (set-up): species or system human, MV4-11 + K-562 + COLO205 + SK-N-BE2 + OVCAR-8
The subject of test [1] is ACVR1. The settings on record: read-out: apparent Kd, n = 1.
Test [2] deals with GSK3A. To be noted: read-out: apparent Kd; compound concentrations:100 nM and 1000 nM (sheet 'Samples'); n = 1.
Test [3] relates to GSK3B. The settings on record: read-out: apparent Kd, n = 1.
Test [4] concerns SIK2. The settings on record: read-out: apparent Kd, n = 1.
The test system of test [5] is ZAK. The settings on record: read-out: apparent Kd, n = 1.
Test [6] deals with ACVR1B. The settings on record: read-out: apparent Kd, compound concentrations: 100 nM and 1000 nM (sheet 'Samples'), n = 1.
In test [7] the test system is CSK. To be noted: read-out: apparent Kd, n = 1.
Test [8] relates to EGFR. To be noted: read-out: apparent Kd, compound concentrations: 100 nM and 1000 nM (sheet 'Samples'), n = 1.
Test [9] relates to EPHA1. The settings on record: read-out: apparent Kd, n = 1.
Test [10] relates to LYN. To be noted: read-out: apparent Kd, compound concentrations: 100 nM and 1000 nM (sheet 'Samples'), n = 1.
Test [11] relates to SRC. The settings on record: read-out: apparent Kd, compound concentrations: 100 nM and 1000 nM (sheet 'Samples'), n = 1.
Test [12] has as its system TNK1. To be noted: read-out: apparent Kd, n = 1.
Test [13] has as its system AKT2. The settings on record: read-out: apparent Kd, n = 1.
In test [14] the test system is AURKB. The settings on record: read-out: apparent Kd, compound concentrations: 100 nM and 1000 nM (sheet 'Samples'), n = 1.
The test system of test [15] is DDR1. The settings on record: read-out: apparent Kd, compound concentrations: 100 nM and 1000 nM (sheet 'Samples'), n = 1.
The subject of test [16] is ACAD11. The settings on record: read-out: apparent Kd, n = 1.
Test [17] relates to DYRK1A. To be noted: read-out: apparent Kd; compound concentrations:100 nM and 1000 nM (sheet 'Samples'); n = 1.
In test [18] the test system is FLT3. To be noted: read-out: apparent Kd, n = 1.
The test system of test [19] is MAPK14. To be noted: read-out: apparent Kd, n = 1.
Setting [20] is: compound concentrations:100 nM and 1000 nM (sheet 'Samples').

The text below walks through data of publication PMC11062922 (Nature Chemical Biology, 2023).

Like-named read-outs stand apart in the source and are kept apart here.

As for `COc1cccc(-c2c[nH]c3c(N/N=C/c4ccncc4)ncnc23)c1` [GW814408X], the potency estimated from few doses in test [1] (setting [20]) was 1370 nM; in [2], 133 nM; in [3] (setting [20]) it was 112 nM; in test [4] (setting [20]), 1180 nM; in test [5] (setting [20]), 1540 nM.

In the case of `CC(C)c1nc(-c2cccc(NS(=O)(=O)c3c(F)cccc3F)c2)c(-c2ccnc(Nc3ccc(N4CCOCC4)nc3)n2)s1.Cl` [GSK1723980B], the potency estimated from few doses in [6] (CATDS: 1.87484218332362E-2) was 614 nM; in test [7] (compound concentrations: 100 nM and 1000 nM (sheet 'Samples'), CATDS: 4.9145326105273501E-2), 81.6 nM; in test [8] (CATDS: 1.4688482058743299E-2), 1660 nM; in test [9] (compound concentrations: 100 nM and 1000 nM (sheet 'Samples'), CATDS: 2.59841988169222E-2) it was 261 nM; in test [10] (CATDS: 2.8217143003072001E-2) it was 219 nM; in test [4] (compound concentrations: 100 nM and 1000 nM (sheet 'Samples'), CATDS: 1.4802843404643599E-2), 1590 nM. Moreover, the potency estimated from few doses was 364 nM in test [11] (CATDS: 2.25730576079274E-2); 104 nM in test [12] (compound concentrations: 100 nM and 1000 nM (sheet 'Samples'), CATDS: 4.2309935228441099E-2); 926 nM in test [5] (compound concentrations: 100 nM and 1000 nM (sheet 'Samples'), CATDS: 1.6677685613390399E-2).

With `Cn1cc(-c2ccc3c(c2)CCN3C(=O)Cc2cc(F)cc(C(F)(F)F)c2)c2c(N)ncnc21` [GSK2635225A], the potency estimated from few doses in test [13] (compound concentrations: 100 nM and 1000 nM (sheet 'Samples'), CATDS: 0.123001791308401) was 1850 nM.

As to `NS(=O)(=O)CCc1cccc(Nc2nccc(-c3c(-c4cccc(NC(=O)c5c(F)cccc5F)c4)nn4ccccc34)n2)c1` [GSK336735A], the potency estimated from few doses in test [14] (CATDS: 5.6735057475689701E-2) is 1260 nM; in test [7] (compound concentrations: 100 nM and 1000 nM (sheet 'Samples'), CATDS: 5.7355343721703998E-2) it was 1220 nM; in test [15] (CATDS: 5.2826618660154298E-2), 1570 nM; in test [8] (CATDS: 5.3399275908321601E-2) it was 1520 nM; in [10] (CATDS: 7.1175193729883096E-2) it was 720 nM; in test [12] (compound concentrations: 100 nM and 1000 nM (sheet 'Samples'), CATDS: 8.7840058842797303E-2), 475 nM.

On to `N#Cc1cccc(Nc2nccc(-c3cnn4ncccc34)n2)c1` [GW778894X], for which the potency estimated from few doses in test [16] (setting [20]) was 228 nM; in test [17], 35.9 nM; in test [18] (setting [20]), 137 nM; in [2], 28.3 nM; in test [3] (compound concentrations: 100 nM and 1000 nM (sheet 'Samples'), CATDS: 5.9931823260346899E-2), 21.2 nM.

As to `CN1CCN(c2ccc(Nc3nc(N)c(C(=O)c4ccc5c(c4)OCCO5)s3)cc2)CC1` [RO0505124-000], the potency estimated from few doses in test [16] (compound concentrations: 100 nM and 1000 nM (sheet 'Samples'), CATDS: 0.36798074276012699) was 137 nM.

As to `O=S(=O)(CCOCc1ccc(-c2ccc3ncnc(Nc4ccc(OCc5cccc(F)c5)c(Cl)c4)c3c2)o1)c1ccccc1` [GW615311X], the potency estimated from few doses is 2280 nM in test [16] (compound concentrations: 100 nM and 1000 nM (sheet 'Samples'), CATDS: 2.2498747845654098E-2); 818 nM in [6] (CATDS: 3.6359113991721197E-2); 1430 nM in test [1] (compound concentrations: 100 nM and 1000 nM (sheet 'Samples'), CATDS: 2.7247604336379499E-2); 2450 nM in [13] (compound concentrations: 100 nM and 1000 nM (sheet 'Samples'), CATDS: 2.19467490651379E-2); 1510 nM in [7] (compound concentrations: 100 nM and 1000 nM (sheet 'Samples'), CATDS: 2.6624527430589399E-2); 997 nM in [8] (CATDS: 3.2602064025644098E-2). Further, the potency estimated from few doses in test [19] (compound concentrations: 100 nM and 1000 nM (sheet 'Samples'), CATDS: 2.8626143180457999E-2) was 1290 nM; in test [11] (CATDS: 2.9038399213399499E-2), 1250 nM.

On to `CS(=O)(=O)Cc1ccc(Nc2nccc(-c3c(-c4cccc(NC(=O)c5c(F)cccc5F)c4)nn4ccccc34)n2)cc1` [GSK323543A], for which the potency estimated from few doses was 1930 nM in test [15] (CATDS: 5.7176748718511097E-2); 2130 nM in [8] (CATDS: 5.5544990287731598E-2); 1440 nM in [10] (CATDS: 6.3006631754301101E-2); 288 nM in test [12] (compound concentrations: 100 nM and 1000 nM (sheet 'Samples'), CATDS: 0.144635692896082).

As to `COc1cc2nccc(Nc3ccc(Oc4ccccc4)cc3)c2cc1OC.Cl` [GI261656A], the results for the potency estimated from few doses in test [8] (CATDS: 3.8994788715485701E-2), in [10] (CATDS: 7.8976671860543801E-2) and in [11] (CATDS: 5.79534996745752E-2) were 2360 nM, 160 nM and 372 nM, respectively.

On to `COc1cc2ncn(-c3cc(OCc4cccs4)c(C(N)=O)s3)c2cc1OC` [GSK312948A], for which, in test [16] (setting [20]), the potency estimated from few doses was 766 nM.

In the case of `O=S(=O)(c1ccc(-c2ccnc3[nH]ccc23)cc1)N1CCCC1` [GSK846226A], the potency estimated from few doses in [16] (setting [20]) is 693 nM.

As to `Nc1nc(N)c2nc(-c3ccccc3)[nH]c2n1` [SKF-12778], the potency estimated from few doses in [16] (setting [20]) was 1290 nM; in test [13] (setting [20]), 1570 nM; in [18] (setting [20]), 1070 nM; in [19] (setting [20]), 973 nM.

For the compound `CN1CCN(Cc2ccc(-c3ccc4c(Nc5ccc(Oc6ccccn6)cc5)ccnc4c3)o2)CC1` [GW567140X], the potency estimated from few doses in [8] (CATDS: 3.6910458353503803E-2) is 1180 nM; in test [9] (compound concentrations: 100 nM and 1000 nM (sheet 'Samples'), CATDS: 4.2699834629257603E-2), 760 nM; in test [18] (compound concentrations: 100 nM and 1000 nM (sheet 'Samples'), CATDS: 5.7646545219248203E-2), 368 nM; in test [10] (CATDS: 3.5611600643533602E-2) it was 1330 nM; in [11] (CATDS: 4.7577990075445997E-2), 573 nM.

Turning to `CC(C)c1nc(-c2ccc(F)c(NS(=O)(=O)c3c(F)cccc3F)c2)c(-c2ccnc(Nc3ccc(N4CCOCC4)nc3)n2)s1` [GSK1804250A], the potency estimated from few doses in test [7] (setting [20]) is 442 nM; in [9] (setting [20]) it was 548 nM; in [12] (setting [20]), 328 nM; in test [5] (setting [20]), 1410 nM.

As for `Nc1ncc(-c2cn[nH]c2)c2scc(-c3ccc4c(c3)CCN4C(=O)Cc3ccccc3)c12` [GSK2593067A], the potency estimated from few doses in [14] (CATDS: 6.5904790346866707E-2) was 1230 nM.

In the case of `CN1CCN(Cc2ccc(NC(=O)Nc3ccc(N(C)c4ccnc(Nc5ccc(CS(C)(=O)=O)cc5)n4)cc3)cc2)CC1.Cl` [GW827654A], the potency estimated from few doses in [14] (CATDS: 4.55704320916199E-2) is 700 nM; in test [15] (CATDS: 9.0540797508364801E-2), 147 nM; in test [18] (compound concentrations: 100 nM and 1000 nM (sheet 'Samples'), CATDS: 0.105116266606525), 112 nM; in [12] (compound concentrations: 100 nM and 1000 nM (sheet 'Samples'), CATDS: 0.12102048296208601) it was 87.9 nM.
